{
  "source": "the supplement of paper PMC7669877",
  "note": "± gives the uncertainty stated by the source.",
  "data": [
    {"tested_on": "Candidatus Liberibacter solanacearum in potato hairy roots", "assay": "relative CLso titer (% of untreated control); higher = less inhibition of bacterial titer", "conditions": "10 µM; 72 h", "description": "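Primary screen of ~220 Spectrum collection (MicroSource) compounds at 10 µM (0.1% DMSO) on Candidatus Liberibacter solanacearum-infected potato hairy roots in multi-well plates (Gamborg B-5 medium, vacuum infiltrated, 21 °C, dark, 72 h). CLso titer was measured by qPCR of 16S rDNA normalised to potato RPL2 (2^-ddCq), pairwise-standardised against untreated controls, averaged over two biological replicates and expressed as % of untreated.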", "units": {"relative CLso titer": "%"}, "values": [
      {"smiles": "COc1cc2c(c(OC)c1OC)-c1ccc(OC)c(=O)cc1[C@@H](NC(C)=O)CC2", "relative CLso titer": "47.6 ± 2.7"},
      {"smiles": "NC(=O)CN1CCCC1=O", "relative CLso titer": "123 ± 35"},
      {"smiles": "CN[C@@H](C)[C@@H](O)c1ccccc1", "relative CLso titer": "98.4 ± 3.8"},
      {"smiles": "O=P1(N(CCCl)CCCl)NCCCO1", "note": "(stereo not given)", "relative CLso titer": "39.8 ± 6.9"},
      {"smiles": "CC[C@H]1CN2CCc3cc(OC)c(OC)cc3[C@@H]2C[C@@H]1C[C@H]1NCCc2cc(OC)c(OC)cc21", "relative CLso titer": "117 ± 28"},
      {"smiles": "O=C(O)CCCO", "relative CLso titer": "127 ± 31"},
      {"smiles": "[O-][n+]1ccccc1[S-].[O-][n+]1ccccc1[S-].[Zn+2]", "relative CLso titer": "64.7 ± 4.9"},
      {"smiles": "CO[C@]12C[C@@H](COC(=O)c3cncc(Br)c3)CN(C)[C@@H]1Cc1cn(C)c3cccc2c13", "relative CLso titer": "135 ± 20"},
      {"smiles": "O=c1[nH]c2ccccc2n1C1CCN(CCCC(c2ccc(F)cc2)c2ccc(F)cc2)CC1", "relative CLso titer": "135 ± 2"},
      {"smiles": "Fc1ccc(Oc2ccnc3cc(Cl)cc(Cl)c23)cc1", "relative CLso titer": "85.4 ± 20"},
      {"smiles": "CCCC(C)(COC(N)=O)COC(=O)NC(C)C", "note": "(stereo not given)", "relative CLso titer": "92.4 ± 17"},
      {"smiles": "COc1ccc2c(c1)[C@]13CCCC[C@@H]1[C@H](C2)N(C)CC3", "relative CLso titer": "539 ± 330"},
      {"smiles": "Cc1cccc(C)c1NC1=NCCCS1", "relative CLso titer": "91.4 ± 17"},
      {"smiles": "CCCCCCCCCCCCCCCC[n+]1ccccc1", "relative CLso titer": "136 ± 72"},
      {"smiles": "C[N+]12CCC(CC1)C(OC(=O)C(O)(c1ccccc1)c1ccccc1)C2", "note": "(stereo not given)", "relative CLso titer": "57.1 ± 5"},
      {"smiles": "Cc1ccc(O)cc1.Cc1cccc(O)c1.Cc1ccccc1O", "relative CLso titer": "70.4 ± 30"},
      {"smiles": "O=C(O)CCCc1ccc(N(CCCl)CCCl)cc1", "relative CLso titer": "111 ± 11"},
      {"smiles": "c1ccc2c(c1)sc1ccccc12", "relative CLso titer": "193 ± 4.5"},
      {"smiles": "O=C1CCO1", "relative CLso titer": "103 ± 58"},
      {"smiles": "C[C@@H]1C[C@@H]([C@H](O)CC2CC(=O)NC(=O)C2)C(=O)[C@@H](C)C1", "relative CLso titer": "214 ± 43"},
      {"smiles": "CNC(C)[C@H](O)c1ccccc1", "note": "(stereo not given in full)", "relative CLso titer": "160 ± 24"},
      {"smiles": "C[C@]12CC[C@H]3[C@@H](CCC4=CC(=O)CC[C@@]43C)[C@@H]1CC[C@@H]2O", "relative CLso titer": "119 ± 11"},
      {"smiles": "CN1C[C@H](C(=O)N[C@]2(C)O[C@@]3(O)[C@@H]4CCCN4C(=O)[C@H](Cc4ccccc4)N3C2=O)C[C@@H]2c3cccc4[nH]cc(c34)C[C@H]21", "relative CLso titer": "107 ± 46"},
      {"smiles": "O=c1[nH]c2ccccc2n1CCCN1CCC(n2c(=O)[nH]c3cc(Cl)ccc32)CC1", "relative CLso titer": "126 ± 28"},
      {"smiles": "CC(=O)O[C@H]1C[C@H](O[C@H]2[C@@H](O)C[C@H](O[C@H]3[C@@H](O)C[C@H](O[C@H]4CC[C@@]5(C)[C@H](CC[C@@H]6[C@@H]5C[C@@H](O)[C@]5(C)[C@@H](C7=CC(=O)OC7)CC[C@]65O)C4)O[C@@H]3C)O[C@@H]2C)O[C@H](C)[C@H]1O[C@@H]1O[C@H](CO)[C@@H](O)[C@H](O)[C@H]1O", "relative CLso titer": "118 ± 37"},
      {"smiles": "CCC(=O)O[C@H]1CC[C@H]2[C@@H]3CCC4=CC(=O)CC[C@]4(C)[C@H]3CC[C@]12C", "relative CLso titer": "83.1 ± 2.9"},
      {"smiles": "CC(C)C[C@H]1C(=O)N2CCC[C@H]2[C@]2(O)O[C@](NC(=O)[C@@H]3C=C4c5cccc6[nH]c(Br)c(c56)C[C@H]4N(C)C3)(C(C)C)C(=O)N12", "relative CLso titer": "76.9 ± 25"},
      {"smiles": "Cc1cc(O)ccc1Cl", "relative CLso titer": "45.9 ± 1.8"},
      {"smiles": "N.N.[Cl][Pt][Cl]", "relative CLso titer": "76.7 ± 6.9"},
      {"smiles": "C[C@@H]1O[C@@H](O[C@H]2C[C@@H](O)[C@]3(CO)[C@H]4[C@H](O)C[C@]5(C)[C@@H](C6=CC(=O)OC6)CC[C@]5(O)[C@@H]4CC[C@]3(O)C2)[C@H](O)[C@H](O)[C@H]1O", "relative CLso titer": "85.6 ± 47"}
    ]}
  ]
}
